# Compound activity (PubChem)
# MCF10A rerep: induces DNA re-replication in MCF 10a normal breast cells; MCF 10A DNA re-replication, Hoechst nuclear intensity, 48 h; Potency, µM (top dose mostly 46.1 µM), for the others: at the top dose activity, positive = re-replication, actives largely listed as activators; 2.9% of 350,000 active; also: % of control where 0% means no effect; nearly all actives have a fitted effect of over 50% in size
# HT1080 IDH1KD tx: kills HT-1080 cells with IDH1 knockdown; HT-1080 IDH1 knockdown viability, ATP luminescence, 48 h; Potency, µM (series often up to 46.1 µM), for the others: top-dose activity, negative = toxicity, usual class: cytotoxic; 2% of 360,000 active; AID 686971;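 also: 0% = DMSO wells and -100% = cell-free medium wells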
#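 IDH1KD HT-1080 cells, 750/well, RPMI + 5% FBS; compound pinned after 2 h settling; 48 h, 37 °C; CellTiter-Glo luminescence; % activity normalised to DMSO and no-cell wells; curves fitted, classed by r2 and efficacy.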
# HT1080-NT tox: kills 2HG-producing HT-1080-NT fibrosarcoma cells | 1.6% of 360,000 active | Potency, µM (highest dose often 46.1 µM), inactives show at the top dose activity, negative = less viability, usual class: cytotoxic | AID 686970 | HT-1080-NT fibrosarcoma viability, CellTiter-Glo ATP luminescence, 48 h;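 also: NT is the 2HG producing partner of a matched IDH1 knockdown line; 0% = DMSO-treated cells and -100% = media-only wells without cells; nearly all actives have a fitted effect of over 55% in size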
#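 Fibrosarcoma NT cells, 750 per well in 5% FBS RPMI, were exposed to compound for 48 hours. Viability: CellTiter-Glo luminescence.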
# KB-3-1 cytotox: kills parental KB-3-1 adenocarcinoma cells; 1.4% of 400,000 active; Potency, µM (highest dose often 46.1 µM), hits mostly cytotoxic; KB-3-1 viability, CellTiter-Glo ATP luminescence, 72 h; also: % is scaled to controls: 0 for no effect and ±100 for the full control effect; nearly all actives have a fitted effect of over 60% in size
#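 Parental KB-3-1 viability, qHTS format: 72 h compound exposure, 37 °C; CellTiter-Glo; media-only wells and DMSO plates as controls; concentration-effect fits on corrected data.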
# KB-V1 cytotox: KB-V1 MDR subline cytotoxicity; KB-V1 MDR cells viability, CellTiter-Glo, 72 h; Potency, µM (titrated, usually from 46.1 µM), usual class: cytotoxic; 3.4% of 400,000 active; AID 1347076; also: % is scaled to controls: 0 for no effect and ±100 for the full control effect; nearly all actives have a fitted effect of over 60% in size
#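 Luminescent ATP read-out (CellTiter-Glo, 10 min) measures survival of drug-selected KB-V1 MDR cells after 72 h, 37 degrees C compound exposure. Medium: phenol-red-free DMEM, 10% FBS. Values from fitted concentration-response curves.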
# SW480 rerep: inducers of DNA re-replication in SW480 colon cancer cells; SW480 DNA re-replication, Hoechst DNA content imaging, 48 h; Potency, µM (top dose mostly 46.1 µM), without a hit: top-dose re-replication activation, actives largely listed as activators; 1.8% of 340,000 active; AID 624297; also: % of control where 0% means no effect; nearly all actives have a fitted effect of over 55% in size
#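 Treated cells incubate 48 hr (37 C, 5% CO2), are stained 40 min with Hoechst, and nuclear fluorescence is enumerated; a rise in nuclei with high DNA signal marks re-replication.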
# The depositor's hits bear a star; i = inactive; u = inconclusive; x = not tested or not shown; ! = not confirmed by another sample; [ ] = another dose, or the depositor's remark. The list is not random: actives were taken first. Their share in the collection is about 8%. Calls follow the shape of the dose curve; as a rule, active = well fitted curve in the direction sought with a large enough effect; inconclusive = small, poorly fitted or top-dose-only effect, or another doubt; inactive = no such curve, though single readings can be large; an effect the other way counts as inactive or inconclusive. Potency is read from the fitted curve at half-maximal effect.
SMILES,MCF10A rerep,HT1080 IDH1KD tx,HT1080-NT tox,KB-3-1 cytotox,KB-V1 cytotox,SW480 rerep
Cc1ccc(S(=O)(=O)Nc2ccc(Cl)cc2O)cc1,x,u,u,u,21µM*,x
Cc1ccc(S(=O)(=O)N2[C@@H](c3ccc(C(C)(C)C)cc3)C(C(=O)O)=CC[C@H]2c2ccc3c(c2)OCO3)cc1,10%,-20%,-20%,i,i,-2%
COc1cc(-c2nn3c(Cc4ccccc4)nnc3s2)cc(OC)c1OC,-3%,-19%,-22%,i,i,3%
Cc1sc(NC(=O)CN2CCOCC2)nc1-c1ccc2c(c1)CCN2S(=O)(=O)c1ccccc1,u,u,u,u,4.1µM*,-1%
COc1cccc(/C=N/n2c(=O)[nH]c3ccccc32)c1OC,12%,-4%,-12%,i,i,4.1µM*
O=C(N/N=C/c1cc(Br)c(Br)o1)c1ccc2c(c1)OCCO2,13µM*,u,-24%,i,u,0%
CCOC(=O)c1ccc(Oc2nc(C)nc3c2oc2ccccc23)cc1,x,x,x,i,u,x
O=C(NC(=S)N1CCOCC1)c1ccccc1Cl,1%,18%,21%,i,i,-4%
O=C(/C=C/c1ccccc1)NC(NC(=S)Nc1ccc(Cl)cc1Cl)C(Cl)(Cl)Cl (stereo unspecified),12µM*,u,-24%,i,u,u
O=C(C[C@H]1C[C@@H]2c3cc(NC(=O)c4ccc5c(c4)OCO5)ccc3O[C@@H]2[C@H](CO)O1)NCc1cc(F)ccc1F,x,0%,-1%,i,i,x
COc1ccc(-n2nc(C(=O)NCC(=O)NCC3CCCO3)c3ccccc3c2=O)cc1Cl (stereo unspecified),6%,-4%,-10%,i,9.2µM*,0%
CCOC(=O)N1CCN(Cc2nc3c(c(=O)n(C)c(=O)n3C)n2CCCc2ccccc2)CC1,-1%,-4%,-7%,u,9.2µM*,9%
CCc1ccc2c(c1)[C@H]1OCC[C@H]1[C@@H](c1cccs1)N2,5.8µM*,3.7µM*,4.1µM*,13µM*,u,5.2µM*
O=C(Cc1ccccc1)Nc1cc(Cl)ccc1Sc1ccccc1,-2%,26%,6%,i,18µM*,-32%
Cc1ccc(-c2cn3cccnc3n2)cc1NC(=O)c1c(-c2ccccc2Cl)noc1C,u,-30%,-27%,12µM*,4.6µM*,u
CCCN(CCC)S(=O)(=O)c1ccc(NC(=O)c2cc(C(=O)OC)cc([N+](=O)[O-])c2)cc1,19%,-4%,-7%,i,10µM*,5%
O=S(=O)(NC(=S)c1ccccc1)c1ccccc1,1%,24%,u,u,i,-8%
Cc1ccc(NC(=O)COC(=O)CN2C(=O)c3ccccc3C2=O)cc1,4%,3%,0%[9.24 µM],i,u,-18%
CCOC(=O)[C@H]1[C@H]2COc3cc(OC)ccc3[C@@H]2N2C(=O)CN(Cc3ccc(C)cc3)C(=O)[C@@]12C,u,5%,0%,i,i,-6%
COc1ccc(OC)c(S(=O)(=O)Nc2ccc(O)c3ccccc23)c1,u,u,23µM*,i,u,u
Fc1ccc([C@@H]2Nc3ccccc3[C@@H]3C=CC[C@@H]32)cc1,x,x,x,i,i,x
CC1CCc2sc(C(=O)OCC(=O)NCc3ccc(F)cc3)cc2C1 (stereo unspecified),19%,21µM*,u,u,u,u
CCCCc1c(O)c2ccccc2[nH]c1=O,0%,26%,17%,i,i,-16%
Cc1ccc2c(=O)[nH]c(Nc3nc(C)cc(-c4ccccc4)n3)nc2c1,20%,20%,4%,i,i,u
CCOc1ccc(Nc2nc(NCC3CCCO3)c3ccccc3n2)cc1 (stereo unspecified),u,u,18µM*,u,u,u
SMILES,MCF10A rerep,HT1080 IDH1KD tx,HT1080-NT tox,KB-3-1 cytotox,KB-V1 cytotox,SW480 rerep
CCOc1cc(CNc2ccc3c(c2)OCCO3)cc(Br)c1OCC,2.6µM*,2.3µM*,1.8µM*,5.2µM*,2.6µM*,5.8µM*
Cc1cccc(C)c1NC(=O)C1c2ccccc2Oc2ccccc21,2%,2%,1%,i,i,4%
O=c1nc(N/N=C/c2ccccn2)cn[nH]1,17%,u,u,u,i,u
c1ccc(C(c2ccccc2)N2CCN(c3nc4ccccc4n4cnnc34)CC2)cc1,7.3µM*,-3%,0%,23µM*,9.2µM*,2%
COC(=O)C1C(C(C)C)N(c2ccccc2)OC1(C)O (stereo unspecified),u,3%[9.24 µM],-25%,i,i,u
CCN1CCN(c2ccc(N=Cc3ccc(O)cc3O)cc2)CC1,18%,-4%,-13%,i,i,0%
O=C(/C=C/c1ccccc1)NC(NC(=S)Nc1cccc(Cl)c1)C(Cl)(Cl)Cl (stereo unspecified),7.3µM*,u,u,u,u,u
Cc1c(CCOC(=O)c2ccc(N3CCOCC3)c([N+](=O)[O-])c2)sc[n+]1CC#N,16µM*,u,23µM*,21µM*,u,27%
CCc1ccc(NC(=O)CSc2nc3ccccc3c(=O)n2CCCC(=O)NCCCN2CCOCC2)cc1,u,18µM*,u,i,i,u
Cc1ccc(C2=NS(=O)(=O)N(C)C(C(=O)NCc3cccs3)=C2)cc1,3%,7%,0%,i,i,-10%
CCOc1ccc(-c2nc3scc(-c4cccs4)c3c(=O)[nH]2)cc1,1.5µM*,6%,5%,i,i,21%
c1ccc(CNc2ncnc3ccccc23)cc1,7%,-22%,-18%,u,8.2µM*!,0%
